SSB-PriA inh: K. pneumoniae PriA-SSBct interaction inhibition; AlphaScreen SSBct-PriA binding, biotinylated peptide; 0.6% of 430,000 active; AID 1272365; inhibition, % at 33 µM; in the data active = inhibition mostly above about 37%, no sharp cut-off; inactive = mostly below about 20%;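 also: plate controls were negative control peptide for no effect and reference peptide for full effect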
CCHFV vOTU inh: blocks the CCHF virus ovarian tumor domain protease. CCHFV vOTU protease, Pep-AMC fluorescence. inhibition, % at 11.5 µM. 0.55% of 370,000 active. AID 651958; in the data active = inhibition above about 30%; also: 0% = vehicle wells with enzyme and 100% = no enzyme wells
DUSP3 inh: inhibitors of human VHR1 phosphatase (DUSP3) | P51452 | recombinant VHR phosphatase, pNPP absorbance | inhibition, % at 13.3 µM | 0.52% of 290,000 active; in the data active = inhibition above about 50%
Target sequence (P51452 whole entry, looked up): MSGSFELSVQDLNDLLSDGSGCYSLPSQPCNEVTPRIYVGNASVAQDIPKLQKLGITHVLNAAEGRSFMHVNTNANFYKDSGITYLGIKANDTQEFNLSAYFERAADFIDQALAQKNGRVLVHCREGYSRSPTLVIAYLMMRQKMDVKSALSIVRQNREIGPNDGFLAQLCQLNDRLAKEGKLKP
3CLpro inhibitor: SARS-CoV 3CLpro protease inhibition; 0.14% of 290,000 active; P0C6X7; recombinant SARS-CoV 3CLpro, quenched FRET peptide cleavage; inhibition, % at 6 µM; in the data active = inhibition above about 12%
RecA intein inh: inhibitors of M. tuberculosis RecA intein splicing; inhibition, % (test concentration not listed); cell-free RecA intein splicing, fluorescence; 0.75% of 290,000 active; in the data active = inhibition above about 30%; inconclusive = no clear call, values can overlap the other calls;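 also: 0% = vehicle wells and 100% = reference inhibitor control wells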
GFP chromophore: counter-screen GFP chromophore formation inhibition; shares compounds with RecA intein inh; cell-free GFP chromophore formation, fluorescence; 83% of 2,100 active; EC50, µM; call rule not given here
An asterisk follows results filed as active; ? = inconclusive; / = not tested or not shown. In the library only some 1.7% were active in any assay of this set; here they are far more common.

SMILES	SSB-PriA inh	CCHFV vOTU inh	DUSP3 inh	3CLpro inhibitor	RecA intein inh	GFP chromophore
O=C(Cn1cncn1)Nc1ccccc1-c1cn2ccccc2n1	-16.0	/	/	/	/	/
CCC(c1ccc(O)cc1)C(CC)c1ccc(O)cc1 (stereo not drawn)	1.0	0.6	/	/	/	/
O=C(CC(c1ccccc1)c1ccccc1)NCc1cncc(-c2ccsc2)c1	-5.0	/	/	/	/	/
COc1cccc(-n2nnnc2S(C)(=O)=O)c1	1.0	/	15.5	1.8	90.8*	7.27*
CCC(=O)N1CCCc2ccc(NS(=O)(=O)c3ccc(OC)c(F)c3)cc21	-19.0	/	/	/	/	/
Cc1[nH]nc2c1C(c1ccsc1C)C(C#N)=C(N)O2 (stereo not drawn)	-15.7	13.8	-5.5	2.5	47.6*	27.8*
CC1=NNC(=O)C1C(c1ccccc1)C(C#N)C#N (stereo not drawn)	13.0	-0.6	24.0	5.7	80.4*	16*
CCN=C1S/C(=C\c2ccc(F)cc2)C(=O)N1CC	4.0	/	/	/	/	/
CC1CCc2c(sc3nc(C(C)(C)C)nc(N4CCN(C(=O)CCl)CC4)c23)C1 (stereo not drawn)	10.7	18.4	-10.3	5.8	82.9*	0.958*
N#Cc1ccc(CCC(=O)NC[C@H]2CCCN2c2nccs2)cc1	-1.0	/	/	/	/	/
S=c1[nH]nc(-c2ccccn2)n1/N=C/c1cccs1	/	-9.2	5.1	5.4	0.8	/
BrCCC12CC3CC(CC(C3)C1)C2	-2.0	/	/	/	/	/
S=C1NCCC12C(=S)Nc1ccccc12 (stereo not drawn)	-11.4	-5.0	/	/	37.2*	>38
Cc1cc(N/N=C/c2ccc(O)c(C)c2O)nc(-c2ccccc2O)n1	/	2.0	-24.0	2.2	46.8*	>38
Nc1ccc(Nc2ccccc2N)cc1	90.5	18.3	5.1	3.0	58.3*	19.7*
Cc1ccc(-n2c(=O)[nH]c3c(C(N)=O)nc(-c4cccc(C(F)(F)F)c4)nc32)cc1C	-9.0	/	/	/	/	/
N#CC(c1ccccc1)c1cnccn1 (stereo not drawn)	-18.1	-10.3	/	/	33.3*	>38
CCCC(=O)Nc1cc(C)nn1-c1nc(CC)cc(=O)[nH]1	33.0	/	/	/	/	/
COC(=O)C1=C(NC(=O)c2ccccc2[N+](=O)[O-])CCS1	-20.9	2.7	22.5	2.4	1.1	/
COC(=O)c1ccccc1NC1=C/C(=N\S(=O)(=O)c2ccc(C(=O)O)cc2)c2ccccc2C1=O	/	/	6.4	5.5	63.0*	?
COC(CN(C(=O)CCl)C(C(=O)NC1CCCCC1)c1ccc(Cl)cc1)OC (stereo not drawn)	0.3	8.2	6.8	-1.8	35.4*	34*
CCc1ccccc1NC(=O)c1csc(Nc2ccccc2)n1	-9.0	/	/	/	/	/
CC1(C(=O)NCc2ccc(C(F)(F)F)cc2)CCN1Cc1ccc(-c2ccccc2)o1 (stereo not drawn)	/	18.0	/	/	/	/
COc1ccc(NC(=O)c2ccc(N3CCCCS3(=O)=O)cc2)cc1Cl	-10.0	/	/	/	/	/
COC(=O)c1ccc(NC(=O)Cn2cccc(-c3nc(-c4ccc(OC)c(OC)c4)no3)c2=O)cc1	5.0	/	/	/	/	/
SMILES	SSB-PriA inh	CCHFV vOTU inh	DUSP3 inh	3CLpro inhibitor	RecA intein inh	GFP chromophore
COc1ccc(NC(=O)CSc2nnc(Cn3c(=O)sc4ccccc43)n2-c2ccccc2)c(OC)c1	10.0	/	/	/	/	/
CC(=O)NC(c1ccc(Cl)cc1)c1c(O)ccc2ccc(O)cc12 (stereo not drawn)	3.7	-9.8	15.1	-0.6	59.4*	11.9*
COc1cccc(C(=O)Nc2nc(SCc3ccc(Cl)cc3)n[nH]2)c1	0.2	-4.3	-6.7	-1.1	39.2*	>38
Cc1cc([C@@H](O)CCNC(=O)CSC2CCCC2)c(C)o1	-5.0	/	/	/	/	/
CC(=O)c1cccc2c(O)c(C3=Nc4ccccc4C3=O)[nH]c12	8.6	15.6	-4.6	0.1	41.5*	4.58*
COc1ccc2sc(N(Cc3ccncc3)C(=O)Cc3ccc(F)cc3)nc2c1	-6.0	/	/	/	/	/
O=C(Nc1nnc(-c2ccno2)o1)c1cc(Cl)sc1Cl	3.0	/	/	/	/	/
N#CC1=C(N)Oc2n[nH]c(-c3ccc(F)cc3)c2C1c1cccc(OC(=O)N2CCOCC2)c1 (stereo not drawn)	-15.2	12.3	28.6	0.3	79.9*	11.2*
O=C(O)CN1C(=O)/C(=C\c2cccc(OCc3ccc(Cl)cc3)c2)SC1=S	7.1	10.6	-3.8	6.0	16.7	/
CC(NC(=O)Cc1cc(=O)[nH]c(SCc2ccccc2F)n1)c1ccccc1 (stereo not drawn)	-4.0	/	/	/	/	/
c1ccc(-c2nnc(-c3ccccn3)nc2NC2CCCCC2)cc1	100.9*	18.4	18.7	6.1	37.9*	22.6*
COc1ccc(S(=O)(=O)Nc2c(C(=O)O)[nH]c3ccccc23)c(OC)c1	-9.2	7.5	25.2	1.5	-1.0	/
CC(C)Nc1cc(C(C)(C)C)nc2c(-c3ccc(Cl)cc3)cnn12	-29.0	/	/	/	/	/
CCOC(=O)c1sc(NC(=O)c2cc(C)nn2CC)nc1-c1ccccc1	6.0	/	/	/	/	/
Cc1nnc(NC(=O)CCc2csc(NC(=O)Nc3cccc(Cl)c3)n2)s1	-4.0	/	/	/	/	/
O=C(CCl)Nc1cccc(S(=O)(=O)N2CCCCCC2)c1	5.4	-2.0	17.6	3.5	44.2*	33.4*
Cc1ccc(-n2c(=O)c3ccccc3c3ccccc3c2=O)c(C)c1	-10.0	/	/	/	/	/
Cc1ccc(C)c(NC(=O)CSc2n[nH]c(-c3ccccn3)n2)c1	79.9*	10.2	17.1	-4.9	50.5*	>38
CCOC(=O)N1CCC2(CC1)C(C#N)=C(N)Oc1n[nH]c(C)c12	-9.1	10.5	1.6	-0.9	80.5*	12.9*
COc1ccc(C(N)c2nccc3cc(OC)c(OC)cc23)cc1OC (stereo not drawn)	9.6	/	-11.6	7.4	92.0*	>38
CCCCOc1ccc(C(=O)NC[C@](C)(O)CSC)cc1	-19.0	/	/	/	/	/
CC(C)(C)c1[nH]nc2c1C(Cc1ccccc1)C(C#N)=C(N)O2 (stereo not drawn)	-0.9	8.3	-13.2	0.3	54.1*	20.3*
CSc1nnc(NC(=O)c2nc(S(=O)(=O)Cc3ccccc3F)ncc2Cl)s1	-9.2	5.7	-9.9	6.1	76.1*	22.9*
CCCCC(=O)NC(c1cccc([N+](=O)[O-])c1)c1c(OC(C)=O)ccc2ccccc12 (stereo not drawn)	13.6	-4.4	-4.6	4.0	34.6*	>38
CCC1CCCCN1S(=O)(=O)c1ccc(NC(=O)c2nc(S(C)(=O)=O)ncc2Cl)cc1 (stereo not drawn)	1.0	27.9	2.2	3.6	96.6*	1.26*
O=C(c1ccco1)N1CCc2ccc(NC(=O)C34CC5CC(CC(C5)C3)C4)cc2C1	4.0	/	/	/	/	/
O=C(NC1CCCCC1)C(c1cccnc1)N(C(=O)CCl)c1cccc(Cl)c1 (stereo not drawn)	15.9	5.3	-8.8	2.8	78.8*	5.89*
CC(C)(C)C(=O)Nc1ccc(N=Nc2ccccc2)cc1	-3.2	9.2	5.6	-1.6	35.2*	8.74*
CCc1nnc(NC(=O)c2nc(S(=O)(=O)Cc3ccc(C)cc3)ncc2Cl)s1	-13.0	9.7	-25.6	-5.4	76.3*	19.6*
C/C(=N/NC(=O)Cc1cc(=O)[nH][nH]1)c1ccc([N+](=O)[O-])cc1	/	3.9	-12.5	3.9	84.4*	7.45*
